About 83,000 compounds went through this panel and 20% of them were active in at least one assay; those are over-represented in the sample as a whole.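 Percent growth is the endpoint: 0 to 100 indicates growth inhibition (40 means 60% inhibition), 0 means no net growth, and negative values indicate cell death.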 A number with no mark means an inactive call. Calls of active or inactive are those of the source. The calls were made as follows: active = growth percent below 10; inactive = the rest.

Some test systems named below: NCI-H23 lung; NCI-H226 lung; NCI-H322M lung; HOP-62 NSCLC; NCI-H460 lung; NCI-H522 lung; A549/ATCC NSCLC; 786-0 renal; COLO 205 colon.
Holding throughout (test): NCI-60 one-dose screen, 48 h (100 = growth as untreated, 0 = no growth, -100 = all killed)
Common to all, as to conditions: 10 µM unless noted

`Cc1nc(Nc2ncc(C(=O)Nc3c(C)cccc3Cl)s2)cc(N2CCN(CCCNC(=O)COc3ccc(C4CCC(=O)NC4=O)cc3)CC2)n1` (stereo unspecified): the growth is 68.8% in the assay with NCI-H23 lung; 68.5% in the assay on NCI-H226 lung; 20.8% in the assay on NCI-H322M lung; 35.4% with HOP-62 NSCLC; 95.8% in the assay on NCI-H460 lung; 17% in the assay with NCI-H522 lung. For the same compound, the growth in the assay with A549/ATCC NSCLC is 33.4%; in the assay with 786-0 renal, 14.4%; in the assay with COLO 205 colon, 10.3%.

With `Cc1ccc2c(c1)nc(-c1ccccc1)n2CC(=O)N=Nc1c(O)[nH]c2ccc(Br)cc12`, the growth in the assay on NCI-H23 lung is -80.1% (active); with NCI-H226 lung, -72.4% (active); in the assay with NCI-H322M lung, -46.4% (active); with HOP-62 NSCLC, -58.7% (active); with NCI-H460 lung, -22.4% (active); in the assay with NCI-H522 lung it was -60.7% (active). Further, the figures for the growth with A549/ATCC NSCLC, with 786-0 renal and in the assay with COLO 205 colon were -45.4% (active), -88.1% (active) and -63% (active), respectively.

Take `COc1c(F)ccc(C(=O)Nc2ccc3nc(NC(=O)C4CCCN(S(=O)(=O)c5ccc(Cl)cc5)C4)sc3c2)c1F` (stereo unspecified): the growth was 85.7% with NCI-H23 lung; 76% with NCI-H226 lung; 86.6% with NCI-H322M lung; 102% in the assay on HOP-62 NSCLC; 81.3% in the assay with NCI-H460 lung; 76.6% in the assay with NCI-H522 lung. Moreover, the growth in the assay on A549/ATCC NSCLC was 65.6%; with 786-0 renal it was 54.7%; in the assay on COLO 205 colon it was 77.8%.

`COc1ccc(-c2ccnc(SCc3cc4ccccc4[nH]c3=O)n2)cc1`: the growth in the assay on NCI-H23 lung is 76.1%; in the assay with NCI-H226 lung, 63.5%; in the assay with NCI-H322M lung, 82.5%; in the assay on HOP-62 NSCLC, 32.3%; in the assay with NCI-H460 lung, 33.6%; in the assay with NCI-H522 lung, 46.9%. Moreover, the results for the growth with A549/ATCC NSCLC, with 786-0 renal and in the assay on COLO 205 colon were 61%, 71% and 77.5%, respectively.

As to `C=C1CCC2C3(C)COC(c4ccccc4)OC3CCC2(C)C1CC(NCc1ccccc1)C1=CCOC1=O` (stereo unspecified), the growth in the assay with NCI-H23 lung is 80.8%; with NCI-H226 lung it was 63.6%; in the assay on NCI-H322M lung, 90.8%; with HOP-62 NSCLC, 85.1%; in the assay with NCI-H460 lung, 97%; in the assay with NCI-H522 lung, 77.6%. In addition, the results for the growth in the assay with A549/ATCC NSCLC, in the assay on 786-0 renal and with COLO 205 colon were 75.9%, 79.3% and 88.3%, respectively.

`COc1cccc(-c2nc(Nc3ccc(S(N)(=O)=O)cc3)c3ccccc3n2)c1`: the growth is 37.9% in the assay on NCI-H23 lung; 25.9% with NCI-H226 lung; 50.3% in the assay with NCI-H322M lung; 58.9% with HOP-62 NSCLC; 18.4% in the assay on NCI-H460 lung; 23.9% in the assay on NCI-H522 lung. Moreover, the growth was 27.7% in the assay on A549/ATCC NSCLC, 5.42% (active) in the assay on 786-0 renal and 27.8% in the assay on COLO 205 colon.

As for `Cc1cc2nc3c([nH]c2cc1C)c1ccc(=O)cc1n3CCN(C)C`, the growth was 38.8% in the assay with NCI-H23 lung; 59% in the assay on NCI-H226 lung; 39.9% with NCI-H322M lung; 43.2% in the assay with HOP-62 NSCLC; 2.91% (active) with NCI-H460 lung; 19.8% with NCI-H522 lung. Moreover, the growth in the assay with A549/ATCC NSCLC is 28.4%; in the assay with 786-0 renal it was 49.1%; in the assay on COLO 205 colon, 10.8%.

Take `CCCCSc1nc(Nc2ccc(S(N)(=O)=O)cc2)c(C#N)c(-c2cc(OC)c(OC)c(OC)c2)n1`: the growth with NCI-H23 lung was 82.9%; with NCI-H226 lung, 59.3%; with NCI-H322M lung it was 75.1%; in the assay with HOP-62 NSCLC it was 81.4%; with NCI-H460 lung it was 35.9%; with NCI-H522 lung, 63.2%. In addition, the growth was 32.2% in the assay with A549/ATCC NSCLC, 57.1% in the assay with 786-0 renal and 39.8% in the assay with COLO 205 colon.

Regarding `CC(C)CCNC(=O)N/C(N)=N/c1nc2ccccc2s1`, the growth in the assay on NCI-H23 lung is 46.9%; in the assay on NCI-H226 lung, 52.1%; with NCI-H322M lung it was 83.1%; in the assay on HOP-62 NSCLC it was 73.6%; with NCI-H460 lung, 66.5%; with NCI-H522 lung, 54.2%. Also, the results for the growth in the assay with A549/ATCC NSCLC, in the assay on 786-0 renal and in the assay with COLO 205 colon were 64.6%, 80.9% and 103%, respectively.

Regarding `CCCCSc1nc(Nc2ccc(C(C)=O)cc2)c(C#N)c(-c2ccc(OC)cc2)n1`, the growth was 60.8% in the assay on NCI-H23 lung; 31.3% with NCI-H226 lung; 75.4% in the assay with NCI-H322M lung; 73.9% with HOP-62 NSCLC; 27.6% with NCI-H460 lung; 87.8% in the assay on NCI-H522 lung. For the same compound, the values for the growth in the assay on A549/ATCC NSCLC, with 786-0 renal and with COLO 205 colon were 45.5%, -12.4% (active) and 82.3%, respectively.

For `CCCS(=O)(=O)N1CCCC(C(=O)Nc2nc3ccc(NC(=O)c4ccc(F)c(OC)c4F)cc3s2)C1` (stereo unspecified), the growth is 33.9% in the assay on NCI-H23 lung; 27.9% in the assay on NCI-H226 lung; 75.6% in the assay with NCI-H322M lung; 68.4% in the assay on HOP-62 NSCLC; 55.9% in the assay on NCI-H460 lung; 39.9% in the assay on NCI-H522 lung. Also, the growth in the assay with A549/ATCC NSCLC is 57%; with 786-0 renal, 37.6%; in the assay on COLO 205 colon, 31.6%.

Regarding `Cc1cccc(-c2nc(Nc3cccc(S(N)(=O)=O)c3)c3ccccc3n2)c1`, the growth with NCI-H23 lung was 39.6%; in the assay with NCI-H226 lung it was 54.3%; in the assay on NCI-H322M lung, 52.2%; in the assay on HOP-62 NSCLC it was 80.2%; in the assay on NCI-H460 lung, 37.6%; with NCI-H522 lung, 4.87% (active). For the same compound, the growth in the assay with A549/ATCC NSCLC was 35.7%; with 786-0 renal, 5.75% (active); in the assay with COLO 205 colon, 51.9%.

As to `Cn1cc(-c2cc(N)n3nc(-c4cn(C)c5ncccc45)cc3n2)c2cccnc21`, the growth in the assay on NCI-H23 lung is -33.1% (active); in the assay with NCI-H226 lung, 86.5%; in the assay on NCI-H322M lung, 104%; in the assay on HOP-62 NSCLC it was 86.1%; in the assay with NCI-H460 lung it was 79.5%; in the assay on NCI-H522 lung, 77%. Besides, the growth is 51.9% with A549/ATCC NSCLC, 81.9% with 786-0 renal and 43.7% in the assay on COLO 205 colon.

Regarding `COc1cc2c3c(n(CCCN4CCC[C@@H]4CO)c(=O)c2cc1OC)-c1cc2c(cc1C3=O)OCO2`, the growth with NCI-H23 lung is -85.7% (active); with NCI-H226 lung, -66.5% (active); in the assay on NCI-H322M lung it was -96.5% (active); in the assay on HOP-62 NSCLC, -53.3% (active); in the assay on NCI-H460 lung, -71.8% (active); in the assay on NCI-H522 lung, -82.1% (active). The growth is -83.3% (active) in the assay on A549/ATCC NSCLC, -86.3% (active) with 786-0 renal and -68.3% (active) with COLO 205 colon.
